Source: PubChem (National Center for Advancing Translational Sciences (NCATS))
Luciferase inh: blocks Photinus pyralis firefly luciferase activity; P08659; purified firefly luciferase, luminescence, 8 min; Potency, µM (doses to about 57.1 µM), for the others: at the highest dose activity change, negative = inhibition, actives largely listed as inhibitors; actives 2.2% (n = 72,000); active means well fitted inhibition curve with a large enough effect; inconclusive means small, poorly fitted or top-dose-only effect; further: nearly all actives have a fitted effect of over 40% in size
Target sequence (P08659 whole entry, looked up): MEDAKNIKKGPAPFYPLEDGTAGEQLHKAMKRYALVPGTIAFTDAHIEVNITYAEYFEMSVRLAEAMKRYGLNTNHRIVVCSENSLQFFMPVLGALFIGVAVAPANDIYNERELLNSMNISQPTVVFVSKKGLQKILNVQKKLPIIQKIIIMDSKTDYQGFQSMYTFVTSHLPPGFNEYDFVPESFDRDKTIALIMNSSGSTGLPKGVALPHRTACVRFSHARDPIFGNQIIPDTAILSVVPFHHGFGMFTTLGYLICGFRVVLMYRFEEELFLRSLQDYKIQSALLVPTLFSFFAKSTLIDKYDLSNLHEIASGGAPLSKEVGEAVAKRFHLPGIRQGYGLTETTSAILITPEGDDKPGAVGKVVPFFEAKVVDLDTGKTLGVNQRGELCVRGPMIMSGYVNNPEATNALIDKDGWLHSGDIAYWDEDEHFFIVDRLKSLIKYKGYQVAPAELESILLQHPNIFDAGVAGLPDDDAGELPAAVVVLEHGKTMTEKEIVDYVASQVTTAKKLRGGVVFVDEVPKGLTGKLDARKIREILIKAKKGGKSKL
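Inhibition of light generation by firefly luciferase from ATP and luciferin was profiled with concentration-response curves per sample, ATP held at 10 uM within the enzyme's linear range. Plates were read by luminescence after an 8-minute ambient incubation.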
Bst PK mod: modulators of Bacillus stearothermophilus pyruvate kinase; purified pyruvate kinase, luminescence ATP production; ribose 5-phosphate activator present at AC10; Potency, µM; actives 1.2% (n = 51,000); AID 361; in the data active means potency below about 11 µM; inconclusive means mostly about 12 µM to 25 µM;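 the screen sought inhibitors and activators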;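 further: scaled between full activation by ribose 5 phosphate and full inhibition by luteolin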
Starred values were filed as active, the others as inactive; i = inactive; ? = inconclusive; / = not tested or not shown; [ ] = remark or other dose. Rows were chosen to be rich in hits. Some 2.5% of all compounds tested hit in one or more screens of this group. Unless noted, on the % scale 0 is the no-effect control and ±100 the full control effect; potency means the concentration at half of the fitted maximal effect.

SMILES	Luciferase inh	Bst PK mod
C[N+](C)(C)CCN(Cc1cccs1)c1ccccn1	4%[11.4 µM]	/
COc1ccc(-c2nc3cnc(N(C)C)nc3n(C)c2=O)cc1	-8%[11.4 µM]	/
c1ccc(-c2noc(-c3cccc4ccccc34)n2)cc1	16µM*	i
Cn1cnc([N+](=O)[O-])c1SCC(=O)O	2%[11.4 µM]	/
COc1cc([C@H](O)CO)ccc1O	-1%	/
Cc1ccc(S(=O)(=O)N2CCCC(C(=O)NC3=NCCS3)C2)cc1 (stereo not given)	1%	6.3*
CO[C@@H]1COC(=O)[C@H](CCSC)NC(=O)C/C=C\[C@@H](C)COC(=O)[C@@H]2CCCN2C(=O)C/C=C\[C@H]1C	3%[11.4 µM]	/
Cc1nn2cc(-c3ccc(-c4ccccc4)cc3)nc2s1	1µM*	/
CN1CCN(c2ncc3nc(-c4cccc(C#N)c4)c(=O)n(CCc4ccccc4)c3n2)CC1	1%[11.4 µM]	/
N[C@H](CCCC(=O)O)C(=O)O	-11%	/
Fc1ccccc1-c1nc(-c2ccccc2)no1	6.3µM*	5.8*
Cn1cnc([N+](=O)[O-])c1Sc1nc(N)nc2c1ncn2[C@H]1C[C@H](O)[C@@H](CO)O1	1%[11.4 µM]	/
Nc1nonc1-c1nc2ccccc2[nH]1	0%	/
COc1ccccc1-c1nc(-c2cccc(C)c2)no1	13µM*	9.4*
O=C1[C@@H]2C=CC=CC2=NC(=S)N1CCN1CCC(=C(c2ccc(F)cc2)c2ccc(F)cc2)CC1	1%	/
O=C(O)C[C@@H](C(=O)O)C1c2ccccc2-c2ccccc21	1%[11.4 µM]	/
O=C(O)CSc1ccc2ccccc2n1	2%	>11
Cc1nc(NCc2ccc3c(c2)OCO3)c2oc3ccccc3c2n1	1%	>57
CC(C)(C)NC(=O)NC(=O)COc1ccccc1C#N	20µM*	i
OC[C@@H]1O[C@@H](n2cnc3cncnc32)[C@@H](O)[C@H]1O	2%	/
COc1cccc2sc(NC(=O)c3ccc(S(=O)(=O)N4CCOCC4)cc3)nc12	2%	>57
COc1cccc2c1[C@@H]1CN(CCCCn3c(=O)[nH]c4c(sc5ncc(-c6ccccc6)nc54)c3=O)C[C@H]1CO2	-6%	/
CCc1nc(SCC(=O)N2CCCC2)c2ccccc2n1	-2%	>57
Cc1ccc(OCc2nc(-c3ccccn3)no2)c(Br)c1	5µM*	/
COc1cccc(Cn2c(=O)c(-c3cccs3)nc3cnc(OCc4ccccc4)nc32)c1	0%[11.4 µM]	/
SMILES	Luciferase inh	Bst PK mod
O=C(CCNc1ccc(F)c(Cl)c1)c1ccco1	-1%	/
Oc1oc(-c2ccco2)nc1C=Nc1cccc(Cl)c1	-6%[25.5 µM]	i
Cc1noc(C)c1-c1nccc(NCc2ccccc2)n1	0%[2.29 µM]	/
CCc1cc2c(nc1CC)CCN(CC/C(C)=N/O[C@@H](C)c1cn([C@@H]3COC[C@@H]3O)nn1)C2	0%[11.4 µM]	/
Cc1ccc(SCc2nc(-c3ccccn3)no2)cc1	-4%	>57
COc1ccc(C(=O)Nc2ccc(-c3cn4ccsc4n3)cc2)cc1S(=O)(=O)N1CCOCC1	-3%	>57
CN(C)CCCCN1CCc2c(n(C)c3ccccc23)C1=O	2%[11.4 µM]	/
CCOC(=O)CSc1nc(N)c(C(=O)Nc2ccc(N(C)C)cc2)s1	13µM*	i
COc1ccc(-c2nc(-c3ccccc3OC)no2)cc1OC	16µM*	i
COc1ccc(OCC(=O)Nc2ccc3c(c2)nc(CCN2CCOCC2)n3C)cc1	25µM*	i
COc1ccc(C(=O)[C@H]2[C@H]3[C@@H](C(=O)[C@@H]4OC[C@H]3O4)[C@H]3C=Cc4ccccc4N32)c(OC)c1	-10%[11.4 µM]	/
O=C(Nc1cccc(C(F)(F)F)c1)C1CCCN1S(=O)(=O)c1cccc2cccnc12 (stereo not given)	2%	8.3*
Clc1ccc(-n2ncc3c(NCc4ccccn4)ncnc32)cc1	-4%[25.5 µM]	?
O=C(C1CCN(S(=O)(=O)c2cccc3cccnc23)CC1)N1CCc2ccccc21	4%	9.7*
Cc1occc1-c1nnc(SCc2cc(=O)n3cc(Br)ccc3n2)n1C	0%	>57
CNCCCCCCCCSc1nc(C(C)C)ccc1C(=O)c1cccs1	0%	/
Cc1cccc2cc3c(N)c(C(=O)N4CCOCC4)sc3nc12	16µM*	?
CCN1C(=C2C(=O)c3ccccc3C2=O)C=Cc2ccccc21	-11%	/
COCCn1c(C)cc(C(=O)CSc2n[nH]c(N)n2)c1C	-4%	>57
Cc1c(-c2nc(N)nc(C3CC3)c2C)nc(N)nc1C1CC1	2%[11.4 µM]	/
Cc1ccc(C)c(OCC(=O)Nc2ccc3c(c2)OCO3)c1	-16%	>57
Cc1cccc(-c2cc3nc(C)cc(NCCCN(C)C)n3n2)c1	-1%	/
CC(C)=C[C@H]1[C@@H](COC(=O)c2cc3c(cc2Cl)OCO3)C1(C)C	3%[11.4 µM]	/
CC1=CC(=C2C(=O)c3ccccc3C2=O)C=C(C)N1C	16µM*	/
COC(=O)Cc1c(C)nc2nc(-c3ccc(OC)cc3)[nH]n2c1=O	13µM*	/
SMILES	Luciferase inh	Bst PK mod
CCOc1ccc(NC(=O)c2nccnc2CO)cc1	16µM*	?
CCCCNC(=O)c1cc(-c2ccc(OC)cc2)on1	-6%	>57
NC(=O)[C@@H]1CCCN1Cc1ccc2c(c1)OCO2	1%[11.4 µM]	/
c1ccc2sc(N3CCN(Cc4ccc5c(c4)OCO5)CC3)nc2c1	0%	/
CC(C)=C[C@H]1[C@@H](COC(=O)c2ccccc2Cl)C1(C)C	-1%[11.4 µM]	/
N[C@@H](Cc1c[nH]c2ccc([N+](=O)[O-])cc12)C(=O)O	1%[11.4 µM]	/
Nc1c(C(=O)NCC2CCCO2)c2nc3ccccc3nc2n1-c1ccccc1 (stereo not given)	2%	>57
O=C(O)[C@@H](O)c1ccc(F)cc1	2%[11.4 µM]	/
COc1ccc(OC)c(NC(=O)CN2C(=O)c3ccccc3S2(=O)=O)c1	2%	/
Nc1ncnc2c1nc(Br)n2[C@@H]1O[C@H]2COP(=O)(O)O[C@@H]2[C@H]1O	2%	/
Nc1c(S(=O)(=O)O)cc(Nc2cccc(S(N)(=O)=O)c2)c2c1C(=O)c1ccccc1C2=O	-8%[11.4 µM]	/
Nc1nc(SCc2ccccc2[N+](=O)[O-])c2[nH]cnc2n1	2%[11.4 µM]	/
Cc1nn(-c2nc3ccccc3[nH]2)c(N)c1-c1ccccc1	7.9µM*	2.9*
Cn1c(CNc2ccc(Cl)cc2)nc2ccccc21	13µM*	i
Cc1ccc(C(=O)Nc2ccc3c(c2)OCO3)cc1S(=O)(=O)N1CCCC1	-23%	>57
O=C(N/N=C1/C[C@@H](O)[C@@H](O)[C@@H]2[C@@H]3C(=O)N(c4cccc(Oc5ccccc5)c4)C(=O)[C@H]3CC[C@@H]12)OCc1ccccc1	1%[11.4 µM]	/
Cc1cc(NCCCn2ccnc2)n2nc(-c3ccc(F)cc3)cc2n1	13µM*	?
O=S(=O)(c1ccccc1S(=O)(=O)N1CCCCC1)N1CCCCC1	4%	>57
N#Cc1nc(-c2ccc(OCc3ccccc3)cc2)oc1NCc1ccco1	-4%	/
N=C1C(c2nc(-c3ccc(Cl)cc3)cs2)=C(O)CN1CCCN1CCOCC1	-10%	4.5*
COc1ccc(OC)c(NC(=O)c2cc3sccc3n2C)c1	-26%	/
Cc1cccc(-n2ncc3c(N4CCCC4)ncnc32)c1	1.6µM*	5.4*
c1ccc2c(c1)Cc1cc(CN3CCOCC3)ccc1-2	13µM*	/
